Reference: paper PMC12820563, “FoxP3 forms a head-to-head dimer in vivo and stabilizes its multimerization on adjacent microsatellites”
Over roughly 16,000 sequences, “rpm ratio (pull-down/input)” has its median near 0.94; the highest 2% begin near 1.7. Only a selection was taken, and the highest values are over-represented in it overall.

These sequences were tested against T1, MBP-FoxP1dN (Mus musculus, UniProt P58462 326-579) (assay: PD-seq (MBP pull-down with sequencing); 20 mM Tris-HCl pH 7.5, 100 mM NaCl, 1.5 mM MgCl2, 0.4 uM protein, 0.1 uM dsDNA library, 30 min, room temperature, amylose pull-down; high values mean tight binding). Conditions: protein: recombinant; tags: His6-MBP; chain copies: 2; dsDNA, one strand shown.
T1 sequence: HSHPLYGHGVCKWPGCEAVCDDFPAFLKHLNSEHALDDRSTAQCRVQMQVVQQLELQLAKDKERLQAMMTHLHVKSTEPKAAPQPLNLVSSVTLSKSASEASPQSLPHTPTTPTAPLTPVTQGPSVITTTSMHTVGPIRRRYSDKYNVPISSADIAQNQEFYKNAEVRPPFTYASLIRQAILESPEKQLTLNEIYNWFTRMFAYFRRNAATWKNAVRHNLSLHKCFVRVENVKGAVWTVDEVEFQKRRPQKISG
Procedure, shortened: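 Protein and DNA were mixed at 0.4 µM and 0.1 µM and held for 30 min at room temperature in Tris pH 7.5 buffer with NaCl and MgCl2; the protein was a His6-MBP-tagged, N-terminally truncated mouse FoxP3 or FoxP1 fragment from E. coli, and the DNA a Klenow-filled double-stranded degenerate library. Amylose resin captured the complexes, which were washed three times. Binding is read as reads-per-million enrichment of pull-down versus input after Illumina sequencing, with replicates pooled.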
“GATGATTGTTCTCCCAGCTGATGAATTATCTGTATCGAGTAAACAAATTTTCCTAATCTTTCTGTTCAAGCGCCATCTAC” was tested, and the binding signal was 1.1 RPM ratio (pull-down/input). “GATGATTGTTCTCCCAGCTGATGAATTCGTGTGTTCGAGTAAACAAATTTTCCTAATCTTTCTGTTCAAGCGCCATCTAC” was tested, and the binding signal was 1.22 RPM ratio (pull-down/input). In the case of “GATGATTGTTCTCCCAGCTGATGAATTACTAATTTCGAGTAAACAAATTTTCCTAATCTTTCTGTTCAAGCGCCATCTAC”, the binding signal is reported as 1.25 RPM ratio (pull-down/input). “GATGATTGTTCTCCCAGCTGATGAATTTGCATCCTCGAGTAAACAAATTTTCCTAATCTTTCTGTTCAAGCGCCATCTAC” was tested, and the binding signal was 1.77 RPM ratio (pull-down/input). “GATGATTGTTCTCCCAGCTGATGAATTATGTATATCGAGTAAACAAATTTTCCTAATCTTTCTGTTCAAGCGCCATCTAC” was tested, and the binding signal was 1.79 RPM ratio (pull-down/input). With “GATGATTGTTCTCCCAGCTGATGAATTTATATTCTCGAGTAAACAAATTTTCCTAATCTTTCTGTTCAAGCGCCATCTAC” the binding signal was 1.04 RPM ratio (pull-down/input). In the case of “GATGATTGTTCTCCCAGCTGATGAATTTATTACATCGAGTAAACAAATTTTCCTAATCTTTCTGTTCAAGCGCCATCTAC”, the binding signal is reported as 1.21 RPM ratio (pull-down/input). In the case of “GATGATTGTTCTCCCAGCTGATGAATTACTATCATCGAGTAAACAAATTTTCCTAATCTTTCTGTTCAAGCGCCATCTAC”, the binding signal is reported as 1.28 RPM ratio (pull-down/input). With “GATGATTGTTCTCCCAGCTGATGAATTGTGTATCTCGAGTAAACAAATTTTCCTAATCTTTCTGTTCAAGCGCCATCTAC” the binding signal was 1.67 RPM ratio (pull-down/input). “GATGATTGTTCTCCCAGCTGATGAATTACCAATATCGAGTAAACAAATTTTCCTAATCTTTCTGTTCAAGCGCCATCTAC” was tested, and the binding signal was 1.79 RPM ratio (pull-down/input). In the case of “GATGATTGTTCTCCCAGCTGATGAATTCTTTTGCTCGAGTAAACAAATTTTCCTAATCTTTCTGTTCAAGCGCCATCTAC”, the binding signal is reported as 0.898 RPM ratio (pull-down/input). For “GATGATTGTTCTCCCAGCTGATGAATTTCTGTGCTCGAGTAAACAAATTTTCCTAATCTTTCTGTTCAAGCGCCATCTAC”, the binding signal was 0.877 RPM ratio (pull-down/input). In the case of “GATGATTGTTCTCCCAGCTGATGAATTGGTTTTATCGAGTAAACAAATTTTCCTAATCTTTCTGTTCAAGCGCCATCTAC”, the binding signal is reported as 1.14 RPM ratio (pull-down/input). With “GATGATTGTTCTCCCAGCTGATGAATTCTGTACTTCGAGTAAACAAATTTTCCTAATCTTTCTGTTCAAGCGCCATCTAC” the binding signal was 0.932 RPM ratio (pull-down/input). With “GATGATTGTTCTCCCAGCTGATGAATTTTGTATGTCGAGTAAACAAATTTTCCTAATCTTTCTGTTCAAGCGCCATCTAC” the binding signal was 1.54 RPM ratio (pull-down/input). For “GATGATTGTTCTCCCAGCTGATGAATTTGTTTTTTCGAGTAAACAAATTTTCCTAATCTTTCTGTTCAAGCGCCATCTAC”, the binding signal was 2.09 RPM ratio (pull-down/input). For “GATGATTGTTCTCCCAGCTGATGAATTCCCCGGATCGAGTAAACAAATTTTCCTAATCTTTCTGTTCAAGCGCCATCTAC”, the binding signal was 0.788 RPM ratio (pull-down/input). For “GATGATTGTTCTCCCAGCTGATGAATTTGGTATGTCGAGTAAACAAATTTTCCTAATCTTTCTGTTCAAGCGCCATCTAC”, the binding signal was 0.971 RPM ratio (pull-down/input). “GATGATTGTTCTCCCAGCTGATGAATTACTTCATTCGAGTAAACAAATTTTCCTAATCTTTCTGTTCAAGCGCCATCTAC” was tested, and the binding signal was 1.11 RPM ratio (pull-down/input). With “GATGATTGTTCTCCCAGCTGATGAATTATTATTCTCGAGTAAACAAATTTTCCTAATCTTTCTGTTCAAGCGCCATCTAC” the binding signal was 1.45 RPM ratio (pull-down/input). “GATGATTGTTCTCCCAGCTGATGAATTCTCGGCCTCGAGTAAACAAATTTTCCTAATCTTTCTGTTCAAGCGCCATCTAC” was tested, and the binding signal was 0.731 RPM ratio (pull-down/input). “GATGATTGTTCTCCCAGCTGATGAATTCCGCCTATCGAGTAAACAAATTTTCCTAATCTTTCTGTTCAAGCGCCATCTAC” was tested, and the binding signal was 0.791 RPM ratio (pull-down/input). For “GATGATTGTTCTCCCAGCTGATGAATTAAGTCCTTCGAGTAAACAAATTTTCCTAATCTTTCTGTTCAAGCGCCATCTAC”, the binding signal was 0.887 RPM ratio (pull-down/input). In the case of “GATGATTGTTCTCCCAGCTGATGAATTGTGAAGCTCGAGTAAACAAATTTTCCTAATCTTTCTGTTCAAGCGCCATCTAC”, the binding signal is reported as 0.905 RPM ratio (pull-down/input). “GATGATTGTTCTCCCAGCTGATGAATTCGGACTATCGAGTAAACAAATTTTCCTAATCTTTCTGTTCAAGCGCCATCTAC” was tested, and the binding signal was 0.87 RPM ratio (pull-down/input). In the case of “GATGATTGTTCTCCCAGCTGATGAATTGTATGTATCGAGTAAACAAATTTTCCTAATCTTTCTGTTCAAGCGCCATCTAC”, the binding signal is reported as 1.67 RPM ratio (pull-down/input). For “GATGATTGTTCTCCCAGCTGATGAATTACAAAAATCGAGTAAACAAATTTTCCTAATCTTTCTGTTCAAGCGCCATCTAC”, the binding signal was 1.59 RPM ratio (pull-down/input). With “GATGATTGTTCTCCCAGCTGATGAATTCACGGGTTCGAGTAAACAAATTTTCCTAATCTTTCTGTTCAAGCGCCATCTAC” the binding signal was 0.766 RPM ratio (pull-down/input). In the case of “GATGATTGTTCTCCCAGCTGATGAATTATTTTTTTCGAGTAAACAAATTTTCCTAATCTTTCTGTTCAAGCGCCATCTAC”, the binding signal is reported as 1.5 RPM ratio (pull-down/input). With “GATGATTGTTCTCCCAGCTGATGAATTAAATATGTCGAGTAAACAAATTTTCCTAATCTTTCTGTTCAAGCGCCATCTAC” the binding signal was 1.07 RPM ratio (pull-down/input). In the case of “GATGATTGTTCTCCCAGCTGATGAATTACTCCTCTCGAGTAAACAAATTTTCCTAATCTTTCTGTTCAAGCGCCATCTAC”, the binding signal is reported as 1.05 RPM ratio (pull-down/input). For “GATGATTGTTCTCCCAGCTGATGAATTTCTGTCATCGAGTAAACAAATTTTCCTAATCTTTCTGTTCAAGCGCCATCTAC”, the binding signal was 1.15 RPM ratio (pull-down/input). With “GATGATTGTTCTCCCAGCTGATGAATTTATCGTATCGAGTAAACAAATTTTCCTAATCTTTCTGTTCAAGCGCCATCTAC” the binding signal was 1.22 RPM ratio (pull-down/input). For “GATGATTGTTCTCCCAGCTGATGAATTGATGCATTCGAGTAAACAAATTTTCCTAATCTTTCTGTTCAAGCGCCATCTAC”, the binding signal was 1.74 RPM ratio (pull-down/input).
